Bioassay records: PubChem BioAssay, National Center for Advancing Translational Sciences (NCATS)
DT40 TDP1 CPT = growth inhibition of DT40 Tdp1-/-;hTDP1 cells with camptothecin (screen for TDP1 inhibitors); chicken DT40 Tdp1-/-;hTDP1 cells + 20 nM CPT, ATP luminescence, 48 h; Potency, µM (doses to about 46.2 µM), inactives show at the highest dose activity change, negative = growth inhibition, actives largely listed as inhibitors; actives 12% (n = 420,000); note: potency is the fitted concentration of half-maximal effect; % is set by controls: 0 for no effect and ±100 for the full control effect; nearly all actives have a fitted effect of over 55% in size
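Chicken DT40 Tdp1-/- cells stably complemented with human TDP1 were seeded at 400 cells/well in medium containing 20 nM camptothecin, exposed to pin-transferred compounds, and grown at 37 °C for at least 48 hr. Viability was read as ATP luminescence.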
HepG2 viability = kills HepG2 cells in TGF-b inhibitor counter-screen; HepG2 CAGA-GFP viability, ATP luminescence, 18 h; Potency, µM (doses to about 46.1 µM), without a hit: top-dose activity change, negative = cytotoxicity, usual class: cytotoxic; actives 0.76% (n = 410,000); AID 588856; note: potency is the fitted concentration of half-maximal effect
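HepG2 CAGA-GFP cells (1000/well, DMEM with 1% FBS) received compound, then TGF-beta at 500 pg/mL final, and were incubated 18 hours at 37 degrees C. Viability was read by CellTiter-Glo luminescence. Media-only wells were set as complete cell-killing and DMSO as no toxicity.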
DT40 TDP1 no CPT = qHTS for Inhibitors of human tyrosyl-DNA phosphodiesterase 1 (TDP1): qHTS in cells in absence of CPT; DT40 Tdp1-/- hTDP1 cells, no CPT, ATP luminescence, 48 h; Potency, µM (doses to about 46.2 µM), for inactives: at the top dose activity change, negative = growth inhibition, usual class: inhibitors; actives 15% (n = 420,000); note: potency is the fitted concentration of half-maximal effect; % is set by controls: 0 for no effect and ±100 for the full control effect; nearly all actives have a fitted effect of over 55% in size
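Readout: luminescence from CellTiter-Glo after 30 min in the dark at RT. Cells: DT40 Tdp1-/- with stable hTDP1, 400/well. Exposure: compounds alone, ≥48 hr, 37 °C.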
TDP1 inh = TDP1 (human) enzyme inhibition | AID 485290 | recombinant TDP1, AlphaScreen DNA substrate cleavage | Q9NUW8 | actives 0.28% (n = 350,000) | Potency, µM (doses to about 130 µM), for the others: at the top dose activity change, negative = inhibition, most hits filed as inhibitors; note: potency is the fitted concentration of half-maximal effect; % is set by controls: 0 for no effect and ±100 for the full control effect; nearly all actives have a fitted effect of over 40% in size
Target sequence (Q9NUW8 whole entry, looked up): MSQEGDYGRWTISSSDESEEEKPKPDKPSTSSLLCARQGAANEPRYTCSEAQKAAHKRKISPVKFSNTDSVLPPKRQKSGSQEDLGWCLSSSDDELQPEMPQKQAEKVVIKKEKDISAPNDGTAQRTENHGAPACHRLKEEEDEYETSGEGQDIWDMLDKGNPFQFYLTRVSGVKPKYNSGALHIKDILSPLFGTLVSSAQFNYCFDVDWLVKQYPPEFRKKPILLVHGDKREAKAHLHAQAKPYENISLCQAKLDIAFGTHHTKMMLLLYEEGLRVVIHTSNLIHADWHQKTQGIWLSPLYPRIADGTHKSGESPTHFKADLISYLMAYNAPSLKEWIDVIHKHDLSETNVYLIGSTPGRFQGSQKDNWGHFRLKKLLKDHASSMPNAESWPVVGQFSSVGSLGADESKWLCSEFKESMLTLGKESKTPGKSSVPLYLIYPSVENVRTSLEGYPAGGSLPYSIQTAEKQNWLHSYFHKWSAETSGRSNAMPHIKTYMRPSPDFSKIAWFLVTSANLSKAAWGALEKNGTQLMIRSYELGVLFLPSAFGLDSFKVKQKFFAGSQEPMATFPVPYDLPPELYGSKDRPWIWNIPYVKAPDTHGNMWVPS
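E. coli-derived human Tdp1, 1 nM final. Cpd preinc 15 min RT; substrate 15 nM final, 5 min RT; AS bead mix 10 ug/ml final, 10 min RT. Signal loss = tyrosine-FITC cleavage. No-enzyme wells = max signal.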
TGFb inhibitor = TGF-b pathway inhibition. actives 1.2% (n = 410,000). AID 588855. Potency, µM (doses to about 46.1 µM), without a hit: at the highest dose activity, negative = inhibition, actives largely listed as inhibitors. HepG2 CAGA-GFP TGF-b/SMAD3 reporter, GFP fluorescence, 18 h; TGF-beta stimulated, 500 pg/mL final; note: potency is the fitted concentration of half-maximal effect; % is set by controls: 0 for no effect and ±100 for the full control effect; nearly all actives have a fitted effect of over 65% in size
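GFP signal (ex488/em500-530) from TGF-beta-stimulated HEPG2 CAGA-GFP cells, 500 pg/mL final, 18 h at 37 degrees C in DMEM plus 1% FBS, normalized to unstimulated and DMSO-stimulated controls.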
IL-1B inflam inh = inhibitors of inflammasome signaling (IL-1 beta secretion); THP-1 LPS/ATP IL-1B secretion, AlphaLISA, 16 h; stronger effect = lower value; activity change, % at 57.5 µM; actives 4.7% (n = 360,000); AID 743279; in the data active = activity change below about -50%; inconclusive = mostly about -30% to -49%; note: % is set by controls: 0 for no effect and ±100 for the full control effect
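THP-1 cells pretreated 1 hr with compounds (up to 57.5 uM final), then stimulated with LPS (250 ng/mL final) plus ATP (1.25 mM final); secreted IL-1B measured by AlphaLISA after 16 hr, decreased signal indicating inhibition.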
An asterisk follows results filed as active; i = inactive; ? = inconclusive; · = no result shown; [ ] = remark or other dose. Rows were chosen to be rich in hits. Some 18% of all compounds tested hit in one or more screens of this group. Unless noted, calls come from the whole dose curve; as a rule, active = well fitted curve in the direction sought with a large enough effect; inconclusive = small, poorly fitted or top-dose-only effect, or another doubt; inactive = no such curve, though single readings can be large; an effect the other way counts as inactive or inconclusive.

SMILES	DT40 TDP1 CPT	HepG2 viability	DT40 TDP1 no CPT	TDP1 inh	TGFb inhibitor	IL-1B inflam inh
CCOC1=C2[C@H](c3ccccc3)N(S(=O)(=O)c3ccc(C)cc3)C[C@H]2n2c(=O)n(-c3ccccc3)c(=O)n2C1	-11.6%	6.1%	-5.9%	·	-7.7%	-0.6
Cc1[nH]c2ccccc2c1/C=N/Nc1nc(N2CCCCC2)nc(N2CCCCC2)n1	?	-8.9%	?	6.7%	9.0%	i
CN(C(=O)CSc1nnc(-c2ccccc2)c(-c2ccccc2)n1)C1CCS(=O)(=O)C1 (configuration not stated)	16.4µM*	2.1%	20.6µM*	8.1%	?	5.4
O=C(Nc1ccc(N2CCN(C(=O)c3ccccc3)CC2)cc1)c1cccnc1	-18.4%	-20.6%	-18.6%	7.4%	-2.0%	-57.9*
CCc1nc2c(OCCn3cccc3)cccn2c1N(C=O)Cc1ccc(OC)cc1	20.6µM*	-29.0%	?	·	?	-22.5
CSc1ncc(CN2CCCC(C(=O)Nc3ccc(-c4ccco4)cc3)C2)cn1 (configuration not stated)	?	30.5%	?	9.5%	22.2%	7.1
CCOC(=O)CN1C(=O)/C(=C/c2c(F)cccc2Cl)Oc2ccccc21	?	-3.1%	?	·	19.7%	?
O=C(C[n+]1ccccc1Cl)c1ccccc1	-7.6%	-1.4%	-25.7%	·	-9.3%	·
CN1C(=O)C[C@@H](C(=O)N[C@@H](Cc2cnc[nH]2)C(=O)N2CCC[C@H]2C(N)=O)NC1=O	8.9%	·	-6.9%	·	·	·
O=C(CN1C(=O)S/C(=C\c2ccccc2)C1=O)NCCCn1ccnc1	?	-3.1%	-2.0%	4.8%	7.2%	-3.1
Cc1ccc(OCCn2c(=O)cnc3ccccc32)cc1	?	0.3%	?	-0.4%[56.1 µM]	?	52.2
CCCN(C)C1CN(Cc2cn(Cc3cccc(Cl)c3)nn2)S(=O)(=O)C1 (configuration not stated)	4.4%	·	-23.9%	·	·	0.5
CC(C)Cc1ccc(S(=O)(=O)NCc2nc3cccnc3n2Cc2ccccc2)cc1	?	-24.8%	18.4µM*	3.3%	?	·
COc1ccc2c(c1)Cc1sc(NC(=O)c3cccnc3)nc1-2	?	2.8%	20.6µM*	2.5%	4.0%	?
Cc1nc(-c2ccc(S(=O)(=O)N3CCN(c4cccc(C(F)(F)F)c4)CC3)cc2)co1	?	-4.1%	18.4µM*	4.4%	-13.3%	·
COC(=O)[C@@]1(C)C=C[C@@H](Cc2ccccc2)N1C(=O)c1ccccc1	·	·	·	6.3%	·	·
Cc1ccc(CN2CN(S(=O)(=O)c3cccs3)c3nc4ccccc4nc32)cc1	16.4µM*	-5.0%	20.6µM*	4.9%	-3.2%	-20.7
COc1ccc(CN2CCN(C(=O)c3c(-c4ccccc4)noc3C)CC2)cc1F	?	-34.5%	23.1µM*	0.0%	-3.7%	21.4
COc1ccccc1OCCNS(=O)(=O)c1ccc2oc3ccccc3c2c1	-11.8%	-13.6%	?	5.4%	?	-11.1
Cc1cccc(NC(=O)c2cccnc2Oc2ccccc2)c1C(=O)O	8.5%	0.1%	-5.2%	·	4.2%	7.1
O=c1cc(OCc2ccccc2)cc[nH]1	2.1%	18.2%	8.1%	10.3%	7.0%	-65.7*
O=C(NCCN1CCC(n2c(=O)[nH]c3ccccc32)CC1)c1ccncc1	-48.0%	·	-46.9%	·	·	-27.6
CC(C)NC(=O)Nc1ccc2c(c1)C(=O)N([C@H](C)CO)C[C@H](C)[C@@H](CN(C)Cc1ccc3c(c1)OCO3)OCCCC[C@@H](C)O2	-4.3%	18.1%	-25.2%	·	-3.6%	-7.4
CCOc1ccccc1NC(=O)COC(=O)c1cccc(-c2ccc(OC(C)=O)cc2)c1	?	-30.3%	25.9µM*	0.0%	2.2%	i
CCOC(=O)C1CCCN(C(=O)c2ccc3nc(-c4ccc(OC)c(OC)c4)c(-c4ccc(OC)c(OC)c4)nc3c2)C1 (configuration not stated)	29.1µM*	-0.7%	?	-0.4%	-10.5%	-8.5
SMILES	DT40 TDP1 CPT	HepG2 viability	DT40 TDP1 no CPT	TDP1 inh	TGFb inhibitor	IL-1B inflam inh
CCOc1ccccc1-c1nc(-c2cc3ccc(C)cc3[nH]c2=O)no1	25.9µM*	-16.5%	?	-2.5%	-9.9%	-22.1
CN(Cc1ccccc1)C(=O)C1CCN(S(=O)(=O)c2cccc3nonc23)CC1	-1.3%	2.0%	?	5.4%	-6.9%	0.3
NC(=O)Cn1c(-c2nonc2N)nc2ccccc21	1.2%	-4.7%	3.7%	0.0%	16.9%	3.2
CCCCN(C)C(=O)CSc1c2c(nc3ccc(Cl)cc13)CCCC2	?	-31.3%	?	-2.3%	?	·
CCOC(=O)C1CCCN(C(=O)c2c(-c3ccccc3)noc2C)CC1 (configuration not stated)	?	1.1%	-16.0%	·	2.7%	6.4
CC1=C(c2ccc(C)c(C)c2)S(=O)(=O)N=C1N1CCC(C(=O)NCc2ccc(N(C)C)cc2)CC1	?	-9.1%	?	5.8%	1.9%	·
CCOc1ccc(S(=O)(=O)n2nc(C)c(S(=O)(=O)N3CCCCCC3)c2C)cc1	-15.6%	-14.1%	-15.0%	-0.6%	-15.9%	·
COc1cc(C2C(C#N)=C(N)N(N(C)C)C3=C2C(=O)CCC3)ccc1O (configuration not stated)	4.3%	-55.7%	-8.9%	·	10.1%	14.1
Nc1nc2cc(S(=O)(=O)NC3=NCCCCC3)ccc2s1	14.6µM*	-1.4%	13µM*	5.0%	-17.3%	?
O=C(NCC(c1cccs1)N1CCOCC1)c1ccc(Cl)c([N+](=O)[O-])c1 (configuration not stated)	?	-19.2%	?	0.6%	-20.9%	-93.6*
Cc1ccc(C(=O)Cn2c(C(=O)/C=C/c3ccccc3)nc3ccccc32)cc1	16.4µM*	-22.8%	16.4µM*	7.5%	-14.5%	?
Cc1ccc(/C=C/c2ccc(N(C)C)cc2)[n+](C)c1	0.517µM*	-13.9%	0.411µM*	·	-0.1%	-2.4
O=C(C1CC(=O)N(c2ccc(F)c(Cl)c2)C1)N1CCOCC1 (configuration not stated)	-3.3%	9.6%	-0.4%	·	0.1%	-16.9
COc1ccc(CCNC(=O)C2CCN(C(=O)c3ccc(C(C)(C)C)cc3)CC2)cc1	?	-22.8%	?	3.3%	-23.6%	0.0
CCc1cc2c(=O)[nH]c(CC(N)=O)nc2s1	0.7%	-6.3%	-14.3%	0.0%	-2.2%	-65.8*
